# In PubChem BioAssay (NCATS):
# Where “and” joins values, the source holds several entries; their conditions need not be identical. Equal values may be shown once. Inconclusive results are not listed. Unmarked numbers belong to inactive results. Calls of active or inactive are those of the source. Calls follow the shape of the dose curve; as a rule, active = well fitted inhibition curve with a large enough effect; inconclusive = small, poorly fitted or top-dose-only effect; inactive = no such curve, though single readings can be large or run the other way.
# Experiment: ZIKV-mCherry secondary qHTS for Zika virus inhibitors (AID 1347158); also: top concentration of the series differs between compounds
# Details: Vero cells, ZIKV-mCherry infection imaging, 48-72 h; series mostly up to 49.2 µM; activity change, negative = inhibition: at the top concentration
# Method in brief: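 Vero cells (5,000/well) were given compound, then infected with ZIKV-mCherry at MOI 1 for 48–72 h at 37 °C. After PFA fixation and Hoechst staining, imaging gave percent mCherry-positive cells. The positivity threshold was RFU above 450, 3 SD over negative controls.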
row,SMILES,"activity change, negative = inhibition"
1,O=C(Nc1ccc(C(=O)OCc2cc(=O)n3nc(C4CC4)sc3n2)cc1)c1cccc(Cl)c1,140% [at 32.6 µM]
2,Cc1ccc(S(=O)(=O)Nc2cc(SCC(=O)O)c(O)c3ccccc23)cc1[N+](=O)[O-],386%
3,C=C1c2c(Cl)ccc(O)c2C(O)=C2C(=O)[C@]3(O)C(O)=C(C(N)=O)C(=O)[C@@H](N(C)C)[C@@H]3[C@@H](O)C12 (some centres not stated),113% [at 32.6 µM]
4,Cc1ccc(Nc2nnc(-c3ccc(C)c(S(=O)(=O)NCc4nc5ccccc5[nH]4)c3)c3ccccc23)cc1,65.2% [at 32.6 µM]
5,CC(C)CN1CC(CNC(=O)c2ccc(Oc3ccccc3)cc2)Oc2ccnc(-c3ccc(OCC(=O)O)cc3)c2C1=O (configuration not stated),-15.3%
6,CN(C)c1cc(CNCC(C)(C)C)c(O)c2c1C[C@H]1C[C@H]3[C@H](N(C)C)C(=O)C(C(N)=O)=C(O)[C@@]3(O)C(=O)C1=C2O,3.76%
7,O=C(OC1Cc2c(O)cc(O)cc2OC1c1cc(O)c(O)c(O)c1-c1c(C2Oc3cc(O)cc(O)c3CC2OC(=O)c2cc(O)c(O)c(O)c2)cc(O)c(O)c1O)c1cc(O)c(O)c(O)c1 (configuration not stated),88.1%

# Experiment: Confirmatory screen NINDS Rhodamine qHTS for Zika virus inhibitors (AID 1347161); also: nearly all actives have a fitted effect of over 60% in size; also: potency is read from the fitted curve at half-maximal effect;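 as to activity change, negative = inhibition: purified Zika NS2B-NS3 protease with linked NS2B cofactor domain and Rhodamine110 peptide substrate; plate controls were no-inhibitor control for no effect and no-enzyme control for full effect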
# Details: purified enzyme assay, Rhodamine110 substrate fluorescence, 15 min; series mostly up to 114 µM; activity change, negative = inhibition: at the top concentration
# Method in brief: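 Percent inhibition, normalized to uninhibited and enzyme-free controls, is fitted to a 4-parameter Hill equation. Fluorescence change comes from a 15-min cleavage of 1.5 microM bis-peptide Rhodamine110 substrate by 25 nM linked NS2B-NS3 at room temperature.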
SMILES,"activity change, negative = inhibition [%]",Potency
CCOC(=O)c1ccc(CN(Cc2ccc(F)cc2)S(=O)(=O)c2ccc(F)c(C(=O)Nc3ccccc3C(F)(F)F)c2)cc1,0,–
CC(C)c1nn2c(=O)cc(COC(=O)c3ccccc3NC(=O)c3cccc(Cl)c3)nc2s1,2.86,–
COc1ccc(OC)c(Nc2sc(C(=O)c3ccccc3)c(N)c2S(=O)(=O)c2ccccc2)c1,-6.22,–
CCOC(=O)c1ccc(N2C(=O)c3n[nH]c(-c4cccs4)c3C2c2ccc(C(C)(C)C)cc2)cc1 (configuration not stated),–,15.8 µM (active)
CC(C)c1ccc(Nc2sc(C(=O)c3ccccc3)c(N)c2S(=O)(=O)c2ccccc2)cc1,-12.2,–
O=C(O)c1nc2cc(Cl)c(Cl)cc2[nH]c1=O,-7.48,–
CCCCc1nn2c(=O)cc(COC(=O)c3ccc(NC(=O)c4cccs4)cc3)nc2s1,-12.9,–
CCOC(=O)c1ccc(N2C(=O)c3n[nH]c(-c4cccs4)c3C2c2ccc(Cl)cc2Cl)cc1 (configuration not stated),–,25.1 µM (active)
Cc1ccc(S(=O)(=O)Nc2cc(SCC(=O)O)c(O)c3ccccc23)cc1[N+](=O)[O-],–,6.98 µM (active)
CCOC(=O)c1c(-c2ccccc2)csc1NC(=O)c1cc(-c2ccc(Cl)cc2)on1,3.66,–
C=C1c2c(Cl)ccc(O)c2C(O)=C2C(=O)[C@]3(O)C(O)=C(C(N)=O)C(=O)[C@@H](N(C)C)[C@@H]3[C@@H](O)C12 (some centres not stated),–,13.9 µM (active)
Nc1c(N=Nc2ccc([N+](=O)[O-])cc2)c(S(=O)(=O)O)cc2cc(S(=O)(=O)O)c(/C=C/c3ccccc3)c(O)c12,–,2.82 µM (active)
CCOC(=O)c1ccccc1NC(=O)CSc1ccc(-c2sc(-c3ccccc3)nc2C)nn1,-12.9,–
CCOC(=O)c1ccc(NC(=O)c2nc(SCc3ccc(F)cc3)ncc2Cl)cc1,0.294,–
CCCCOC(=O)c1ccc(NC(=O)c2ccc3c(c2)CCN3S(=O)(=O)c2ccccc2)cc1,9.53,–
CC(Oc1ccccc1)C(=O)Nc1ccc(C(=O)OCc2cc(=O)n3nc(C(C)C)sc3n2)cc1 (configuration not stated),-18.9,–
O=C(Nc1ccccc1C(F)(F)F)c1ccc2oc(=O)c(S(=O)(=O)c3ccc(F)cc3)cc2c1,-15.1,–
O=C(Nc1ccc(C(=O)OCc2cc(=O)n3nc(C4CC4)sc3n2)cc1)c1ccc(F)cc1,-2.49,–
O=C(Nc1cc(C(=O)Nc2ccc(S(=O)(=O)O)cc2S(=O)(=O)O)cc(C(=O)Nc2ccc(S(=O)(=O)O)cc2S(=O)(=O)O)c1)Nc1cc(C(=O)Nc2ccc(S(=O)(=O)O)cc2S(=O)(=O)O)cc(C(=O)Nc2ccc(S(=O)(=O)O)cc2S(=O)(=O)O)c1,–,2.24 µM (active) and 2 µM (active)
COc1ccc(S(=O)(=O)c2c(Nc3ccc(C)cc3)sc(C(=O)c3ccc4c(c3)OCO4)c2N)cc1,-17,–
O=C(Nc1ccccc1C(=O)OCc1cc(=O)n2nc(C3CC3)sc2n1)c1cccc(Cl)c1,-9.41,–
CN(C)c1cc(CNCC(C)(C)C)c(O)c2c1C[C@H]1C[C@H]3[C@H](N(C)C)C(=O)C(C(N)=O)=C(O)[C@@]3(O)C(=O)C1=C2O,5.87,–
O=C(CNC(=O)c1ccccc1F)OCc1cc(=O)n2nc(C3CCCCC3)sc2n1,-2.42,–
CCS(=O)(=O)c1cccc(C(=O)Nc2ccc(-c3nc4ccccc4s3)c(O)c2)c1,–,15.8 µM (active)
O=C(Nc1ccc(C(=O)Nc2ccc(C(=O)Nc3ccc(S(=O)(=O)O)c4cc(S(=O)(=O)O)cc(S(=O)(=O)O)c34)cc2)cc1)Nc1ccc(C(=O)Nc2ccc(C(=O)Nc3ccc(S(=O)(=O)O)c4cc(S(=O)(=O)O)cc(S(=O)(=O)O)c34)cc2)cc1,–,2.24 µM (active) and 1.26 µM (active)
CCOC(=O)c1ccc(NC(=O)c2nc(SCc3ccccc3F)ncc2Cl)cc1,0.477,–
N#C/C(=C\c1ccc(-c2cc(Cl)ccc2Cl)o1)C(=O)Nc1ccccc1C(=O)O,–,6.31 µM (active)
O=C(OC1Cc2c(O)cc(O)cc2OC1c1cc(O)c(O)c(O)c1-c1c(C2Oc3cc(O)cc(O)c3CC2OC(=O)c2cc(O)c(O)c(O)c2)cc(O)c(O)c1O)c1cc(O)c(O)c(O)c1 (configuration not stated),–,20 µM (active)
Cc1ccc(OCC(=O)Nc2ccccc2C(=O)OCc2cc(=O)n3nc(C4CC4)sc3n2)cc1,3.25,–
CC(=O)Nc1ccc(S(=O)(=O)O)c2cc(S(=O)(=O)O)c(N=Nc3ccc(N=Nc4ccc(S(=O)(=O)O)cc4)c4ccc(S(=O)(=O)O)cc34)c(O)c12,–,2.51 µM (active)
